# From PubChem BioAssay (NCATS)
# “And” between values parts separate entries of the source, which are not always exact repeats. Equal entries are not always repeated. Records with an inconclusive call do not appear. A call without a number means that no potency is given here. The source made the active and inactive calls. Unless noted, calls follow the shape of the dose curve; as a rule, active = well fitted curve in the direction sought with a large enough effect; inconclusive = small, poorly fitted or top-dose-only effect, or another doubt; inactive = no such curve, though single readings can be large; an effect the other way counts as inactive or inconclusive.
# Key:
# [1] = qHTS assay for small molecule agonists of retinoid X receptor alpha signaling (AID 588544; calls by dose curve); conditions: HEK293T RXRa-UAS-bla, beta-lactamase reporter, 18 h; 530 nm emission
# [2] = target: Retinoic acid receptor RXR-alpha (Homo sapiens) (UniProt P19793); experiment: as above; conditions: HEK293T RXRa-UAS-bla, beta-lactamase reporter, 18 h; series mostly up to 76.7 µM
# Retinoic acid receptor RXR-alpha (Homo sapiens), sequence (P19793 whole entry, looked up): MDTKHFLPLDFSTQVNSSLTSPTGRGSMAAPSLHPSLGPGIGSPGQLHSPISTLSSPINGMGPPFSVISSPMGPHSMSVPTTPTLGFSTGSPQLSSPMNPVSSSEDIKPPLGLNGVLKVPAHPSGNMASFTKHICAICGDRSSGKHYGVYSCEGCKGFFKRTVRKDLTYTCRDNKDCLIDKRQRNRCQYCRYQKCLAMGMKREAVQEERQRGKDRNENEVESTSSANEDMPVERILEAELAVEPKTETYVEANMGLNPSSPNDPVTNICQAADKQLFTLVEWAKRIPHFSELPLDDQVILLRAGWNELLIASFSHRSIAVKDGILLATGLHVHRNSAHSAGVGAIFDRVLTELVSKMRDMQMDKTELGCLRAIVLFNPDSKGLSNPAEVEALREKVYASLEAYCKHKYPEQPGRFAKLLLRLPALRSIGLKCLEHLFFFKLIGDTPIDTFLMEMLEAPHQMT
# [3] = target: Thyroid hormone receptor beta (Homo sapiens) (UniProt P10828); experiment: qHTS assay for small molecule agonists of thyroid hormone receptor beta signaling (AID 588545; calls by dose curve); conditions: TR-UAS-bla GripTite HEK 293, beta-lactamase ratio, agonist mode, 18 h, percent of T3 response, DMSO as zero; series mostly up to 76.7 µM
# Thyroid hormone receptor beta (Homo sapiens), sequence (P10828 whole entry, looked up): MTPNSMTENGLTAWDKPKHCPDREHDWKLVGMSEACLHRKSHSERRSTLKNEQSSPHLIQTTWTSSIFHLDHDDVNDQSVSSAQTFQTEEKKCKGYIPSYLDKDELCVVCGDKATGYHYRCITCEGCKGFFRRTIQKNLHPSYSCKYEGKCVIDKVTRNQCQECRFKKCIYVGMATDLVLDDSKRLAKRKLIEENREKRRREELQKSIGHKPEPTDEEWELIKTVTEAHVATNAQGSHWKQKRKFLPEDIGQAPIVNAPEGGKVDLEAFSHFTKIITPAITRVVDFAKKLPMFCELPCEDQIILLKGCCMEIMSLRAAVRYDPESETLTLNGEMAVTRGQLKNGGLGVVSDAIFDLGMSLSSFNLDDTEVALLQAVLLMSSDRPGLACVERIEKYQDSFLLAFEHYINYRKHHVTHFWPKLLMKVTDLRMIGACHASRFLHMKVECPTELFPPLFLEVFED
# Procedure, shortened: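 Compounds were tested as agonists in TR-UAS-bla-GripTite HEK 293 cells. After 18 hrs at 37 C, CCF4 substrate was added and fluorescence read after 2 hrs at room temperature.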
# [4] = qHTS assay for small molecule antagonists of retinoid X receptor alpha signaling (AID 588546; active = well fitted inhibition curve with a large enough effect in the signal ratio, with a control signal flat, not every such curve was filed as active; the % refers to the signal ratio;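 also: cells stimulated with 9-cis-retinoic acid as agonist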); conditions: HEK293T RXRa-UAS-bla, beta-lactamase ratio, antagonist mode; measured here: W530 green channel, cytotoxicity proxy
# Procedure, shortened: (§1)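 Beta-lactamase reporter inhibition, read as CCF4 fluorescence ratio (ex 405, em 460/530 nm) after 2 h at RT. HEK293T UAS-bla cells, 2500/well, were stimulated with 9-cis-RA at 500 or 100 nM final alongside test compound for 18 h at 37 C.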
# [5] = target: Retinoic acid receptor RXR-alpha (Homo sapiens) (UniProt P19793); experiment: as above; conditions: HEK293T RXRa-UAS-bla, beta-lactamase ratio, antagonist mode
# Procedure, shortened: as §1
# [6] = target: Thyroid hormone receptor beta (Homo sapiens) (UniProt P10828); experiment: qHTS assay for small molecule antagonists of thyroid hormone receptor beta signaling (AID 588547; active = well fitted inhibition curve with a large enough effect in the signal ratio, with a control signal flat, not every such curve was filed as active; the % refers to the signal ratio;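 also: cells stimulated with 0.4 nM T3 agonist during compound exposure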); conditions: TR-UAS-bla HEK293, beta-lactamase ratio, antagonist mode, 18 h
# Procedure, shortened: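 TR-UAS-bla GripTite HEK293 cells in 2% charcoal/dextran FBS medium; compounds 0.59 nM to 92 uM with T3 at 0.4nM final, 18 h at 37 C. Beta-lactamase read by CCF4 fluorescence (460/530 nm); Hill fits gave IC50 and efficacy.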
# [7] = target: Voltage-gated inwardly rectifying potassium channel KCNH2 (Homo sapiens) (UniProt Q12809); experiment: qHTS Assay for Small Molecule Inhibitors of the Human hERG Channel Activity (AID 588834); conditions: U2OS BacMam hERG, FluxOR thallium flux fluorescence; series mostly up to 46.1 µM;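 also: lower thallium flux fluorescence means stronger hERG block; nearly all actives have a fitted effect of over 50% in size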; also: potency is read from the fitted curve at half-maximal effect; as to activity change, negative = inhibition: top concentration of the series differs between compounds
# Voltage-gated inwardly rectifying potassium channel KCNH2 (Homo sapiens), sequence (Q12809 whole entry, looked up): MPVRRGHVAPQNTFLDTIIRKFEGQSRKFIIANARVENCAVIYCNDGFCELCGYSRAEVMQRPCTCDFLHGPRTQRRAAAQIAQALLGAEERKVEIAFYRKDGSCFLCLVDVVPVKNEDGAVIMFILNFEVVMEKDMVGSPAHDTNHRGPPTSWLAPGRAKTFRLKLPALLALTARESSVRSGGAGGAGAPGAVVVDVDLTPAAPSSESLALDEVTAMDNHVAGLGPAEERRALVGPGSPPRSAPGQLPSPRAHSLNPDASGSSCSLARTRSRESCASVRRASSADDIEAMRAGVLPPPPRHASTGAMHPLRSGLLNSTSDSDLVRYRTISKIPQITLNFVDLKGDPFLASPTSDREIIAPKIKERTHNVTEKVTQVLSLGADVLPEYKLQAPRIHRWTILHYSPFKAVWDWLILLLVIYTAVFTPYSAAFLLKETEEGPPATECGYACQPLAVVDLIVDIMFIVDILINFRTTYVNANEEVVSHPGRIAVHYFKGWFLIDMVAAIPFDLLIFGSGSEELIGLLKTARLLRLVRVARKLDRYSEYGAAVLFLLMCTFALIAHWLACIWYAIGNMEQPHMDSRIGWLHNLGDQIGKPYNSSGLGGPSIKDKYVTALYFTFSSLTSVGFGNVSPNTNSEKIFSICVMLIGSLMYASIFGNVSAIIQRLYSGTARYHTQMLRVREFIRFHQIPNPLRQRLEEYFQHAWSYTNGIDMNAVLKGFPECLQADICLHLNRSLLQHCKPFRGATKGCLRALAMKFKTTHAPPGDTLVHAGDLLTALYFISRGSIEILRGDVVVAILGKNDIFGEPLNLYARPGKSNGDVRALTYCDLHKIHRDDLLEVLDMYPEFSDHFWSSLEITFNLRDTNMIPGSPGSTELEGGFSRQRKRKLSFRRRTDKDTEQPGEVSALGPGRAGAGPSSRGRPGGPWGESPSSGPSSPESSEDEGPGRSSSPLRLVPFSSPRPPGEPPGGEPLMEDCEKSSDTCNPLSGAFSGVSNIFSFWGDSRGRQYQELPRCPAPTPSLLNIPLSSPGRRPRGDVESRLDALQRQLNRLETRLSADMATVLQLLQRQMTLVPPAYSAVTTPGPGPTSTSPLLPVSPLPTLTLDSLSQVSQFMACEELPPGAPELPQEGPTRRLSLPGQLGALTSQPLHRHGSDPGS
# Procedure, shortened: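 Thallium serves as surrogate for K+ influx through BacMam-delivered hERG in U2OS cells. Compounds are added for about 10 minutes after dye loading; stimulation buffer then starts flux, monitored kinetically on FDSS.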
# [8] = target: Luciferin 4-monooxygenase (Photinus pyralis) (UniProt P08659); experiment: Biochemical firefly luciferase enzyme assay for NPC (AID 624030); also: nearly all actives have a fitted effect of over 70% in size; also: potency is read from the fitted curve at half-maximal effect;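 as to activity change, negative = inhibition: purified P. pyralis luciferase at 10 nM with luciferin and ATP substrate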; conditions: purified P. pyralis luciferase, luminescence, 5 min; series mostly up to 58.6 µM
# Luciferin 4-monooxygenase (Photinus pyralis), sequence (P08659 whole entry, looked up): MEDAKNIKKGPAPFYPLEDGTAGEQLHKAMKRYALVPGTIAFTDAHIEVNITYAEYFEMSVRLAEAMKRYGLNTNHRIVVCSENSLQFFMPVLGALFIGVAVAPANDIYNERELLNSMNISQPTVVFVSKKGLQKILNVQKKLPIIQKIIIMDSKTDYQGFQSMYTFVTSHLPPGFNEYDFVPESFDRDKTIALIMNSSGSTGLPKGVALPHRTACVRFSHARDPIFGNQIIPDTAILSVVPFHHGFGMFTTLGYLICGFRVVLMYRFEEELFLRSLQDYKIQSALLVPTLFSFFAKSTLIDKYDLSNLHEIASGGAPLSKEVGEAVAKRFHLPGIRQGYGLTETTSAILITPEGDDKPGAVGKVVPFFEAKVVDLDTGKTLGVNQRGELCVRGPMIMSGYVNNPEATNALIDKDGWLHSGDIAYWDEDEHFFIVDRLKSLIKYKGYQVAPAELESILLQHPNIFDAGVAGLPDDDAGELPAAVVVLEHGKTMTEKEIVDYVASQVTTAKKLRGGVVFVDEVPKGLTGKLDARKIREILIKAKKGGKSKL
# Procedure, shortened: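 Purified P. pyralis luciferase at 10 nM in 50 mM Tris Acetate (final), luminescence read within 5 minutes of enzyme addition to compounds. Activity normalised to PTC124 versus DMSO; concentration-response curves classed by r2, magnitude and activity.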
# [9] = S16 Schwann cell PMP22 intronic element firefly luciferase assay (AID 624032); conditions: S16 rat Schwann cells, PMP22 element FLuc, 24 h; series mostly up to 57.5 µM; also: nearly all actives have a fitted effect of over 30% in size; also: potency is read from the fitted curve at half-maximal effect
# Procedure, shortened: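 Rat S16 Schwann cells stably carrying firefly luciferase driven by a PMP22 intronic element, in 10% FBS, treated 24 h at 37 C. ONE-Glo luminescence normalized to PTC124 control and DMSO (0%); curves classed by r2, magnitude and activity.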
# [10] = S16 Schwann cell viability assay (CellTiter-Glo assay) (AID 624031); conditions: S16 rat Schwann cells viability, 24 h; series mostly up to 57.5 µM;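 also: native untransfected S16 rat Schwann cells; cellular ATP luminescence as a viability measure; nearly all actives have a fitted effect of over 70% in size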
# Procedure, shortened: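 Concentration-effect curves come from CellTiter-Glo luminescence of S16 rat Schwann cells after 24 h compound exposure. Each reading was normalized to DMSO wells (0%) and wells without cells, and curves were ranked by r2 and response magnitude.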
structure (smiles),measurement,setting,value
O=C1c2ccccc2C(=O)C1C(=O)C(c1ccccc1)c1ccccc1,max response,[1],-20.8%
same,Potency,[2],inactive
same,outcome,[3],inactive
same,max response,[4],-10.9%
same,max response,[5],13.2% (inactive)
same,activity change % (negative = inhibition),[6],3.48% (inactive)
same,Potency,[7],inactive
same,Potency,[8],inactive
same,Potency,[9],inactive
C[C@]1(O)CC[C@H]2[C@@H]3CCC4=CC(=O)CC[C@]4(C)[C@@]3(F)[C@@H](O)C[C@@]21C,max response,[1],3.94%
same,Potency,[2],inactive
same,outcome,[3],inactive
same,max response,[4],17.9%
same,max response,[5],-6.75% (inactive)
same,activity change % (negative = inhibition),[6],5.6% (inactive)
same,Potency,[7],inactive
Oc1ccc(Cl)cc1,max response,[1],-11.6%
same,Potency,[2],inactive
same,outcome,[3],inactive
same,max response,[4],-7.58%
same,max response,[5],-3.06% (inactive)
same,activity change % (negative = inhibition),[6],-0.268% (inactive)
same,Potency,[7],inactive
same,Potency,[8],inactive
same,outcome,[10],inactive
same,Potency,[9],inactive
CC1(C)C(C=C(Cl)Cl)C1C(=O)OC(C#N)c1cccc(Oc2ccccc2)c1 (stereo not drawn),max response,[1],0.437%
same,Potency,[2],inactive
same,outcome,[3],inactive
same,max response,[4],-14.1%
same,max response,[5],-18% (inactive)
same,Potency,[8],inactive
NCCc1ccc(O)cc1,max response,[1],-3.57%
same,Potency,[2],inactive
same,outcome,[3],inactive
same,max response,[4],-9.48%
same,max response,[5],-2.52% (inactive)
same,activity change % (negative = inhibition),[6],-4.83% (inactive)
same,Potency,[7],inactive
same,Potency,[8],inactive
same,outcome,[10],inactive
same,Potency,[9],inactive
CC(=O)NC1CCSC1=O (stereo not drawn),Potency,[7],inactive
Oc1ccccc1,max response,[1],-13.8% and -5.05%
same,Potency,[2],inactive
CCOP(=S)(OCC)Oc1ccc2c(C)c(Cl)c(=O)oc2c1,outcome,[3],inactive
same,Potency,[7],inactive
same,Potency,[8],inactive
same,outcome,[10],inactive
same,Potency,[9],8.09 µM (active)
Nc1ccccc1C(=O)O,max response,[1],-3.98%
same,Potency,[2],inactive
same,outcome,[3],inactive
same,max response,[4],-6.42%
same,max response,[5],6.99% (inactive)
same,activity change % (negative = inhibition),[6],18% (inactive)
same,Potency,[7],inactive
same,Potency,[8],inactive
same,outcome,[10],inactive
CCOC(=O)CC(SP(=S)(OC)OC)C(=O)OCC (stereo not drawn),max response,[1],5.59%
same,Potency,[2],inactive
same,outcome,[3],inactive
same,max response,[4],12.5% and 3.13% and -23.2%
same,max response,[5],-24.3% (inactive) and -13.6% (inactive) and -13.7% (inactive)
same,activity change % (negative = inhibition),[6],-33.5% (inactive)
same,Potency,[7],inactive
same,Potency,[8],inactive
same,outcome,[10],inactive
same,Potency,[9],inactive
C[C@@H]1O[C@@H]1P(=O)(O)O,Potency,[7],inactive
CC(C)(C)NCC(O)c1ccccc1Cl (stereo not drawn),Potency,[7],inactive
same,Potency,[8],inactive
same,outcome,[10],inactive
same,Potency,[9],inactive
COP(=S)(OC)Oc1ccc(S(=O)(=O)N(C)C)cc1,Potency,[7],inactive
same,Potency,[8],inactive
same,outcome,[10],inactive
same,Potency,[9],inactive
CCCCCN(C)CCC(O)(P(=O)(O)O)P(=O)(O)O,Potency,[7],inactive
O=C1OC(c2ccc(O)c(S(=O)(=O)O)c2)(c2ccc(O)c(S(=O)(=O)O)c2)c2c(Br)c(Br)c(Br)c(Br)c21,Potency,[7],inactive
same,Potency,[8],28.7 µM (active)
same,outcome,[10],inactive
same,Potency,[9],inactive
COc1ccc2c(c1)C13CCCC[C@@H]1C(C2)N(C)CC3 (stereo partly drawn),Potency,[7],inactive
same,Potency,[8],inactive
same,outcome,[10],inactive
same,Potency,[9],inactive
CCC1(CC)C(=O)C=CNC1=O,Potency,[7],inactive
same,Potency,[8],inactive
same,outcome,[10],inactive
same,Potency,[9],inactive
CNC(C)(C)Cc1ccccc1,Potency,[7],inactive
same,Potency,[8],inactive
same,outcome,[10],inactive
same,Potency,[9],inactive
Cc1nnc2n1-c1ccc(Cl)cc1C(c1ccccc1Cl)=NC2,Potency,[7],inactive
same,Potency,[8],inactive
same,outcome,[10],inactive
same,Potency,[9],inactive
NC1=NC(=O)C(c2ccccc2)O1 (stereo not drawn),Potency,[7],inactive
C=C(C)[C@H]1CN[C@H](C(=O)O)[C@H]1CC(=O)O,Potency,[7],inactive
same,Potency,[8],inactive
same,outcome,[10],inactive
same,Potency,[9],inactive
CCCCC/C=C\C/C=C\C/C=C\C/C=C\CCCC(=O)NCC(=O)O,Potency,[7],inactive
same,"activity change, negative = inhibition",[8],-1.65% [at 5.2 µM] (inactive)
same,"activity change, negative = cytotoxicity",[10],-23.3% [at 5.34 µM] (inactive)
same,"activity change, negative = inhibition",[9],-9.07% [at 5.34 µM] (inactive)
O=C(CCCN1CCC2(CC1)C(=O)NCN2c1ccccc1)c1ccc(F)cc1,Potency,[7],1.78 µM (active) and 1 µM (active)
same,Potency,[8],inactive
same,outcome,[10],inactive
same,Potency,[9],inactive
CCCCCCC(=O)CCCCCC/C=C/C[C@@H](O)[C@H](O)[C@@](N)(CO)C(=O)O,Potency,[7],inactive
same,Potency,[8],inactive
same,outcome,[10],inactive
CN1C(=O)CCS(=O)(=O)C1c1ccc(Cl)cc1 (stereo not drawn),Potency,[7],inactive
same,Potency,[8],inactive
same,outcome,[10],inactive
same,Potency,[9],inactive
CC(C)(C)NCC(O)c1cc(Cl)c(N)c(C(F)(F)F)c1 (stereo not drawn),Potency,[7],inactive
same,Potency,[8],inactive
same,outcome,[10],inactive
same,Potency,[9],inactive
O=[N+]([O-])O[C@H]1CO[C@H]2[C@@H]1OC[C@H]2O[N+](=O)[O-],Potency,[7],inactive
COc1cccc([C@@]2(O)CCCC[C@@H]2CN(C)C)c1,Potency,[7],inactive
same,Potency,[8],inactive
same,outcome,[10],inactive
same,Potency,[9],inactive
CC(C)=CC1C(C(=O)OCN2C(=O)C3=C(CCCC3)C2=O)C1(C)C (stereo not drawn),Potency,[7],20 µM (active)
same,Potency,[8],inactive
same,outcome,[10],inactive
CN1C(=O)CC(=O)N(c2ccccc2)c2cc(Cl)ccc21,Potency,[7],inactive
same,Potency,[8],inactive
same,outcome,[10],inactive
same,Potency,[9],inactive
NC(=O)CS(=O)C(c1ccccc1)c1ccccc1 (stereo not drawn),Potency,[7],inactive
same,Potency,[8],inactive
same,outcome,[10],inactive
same,Potency,[9],inactive
CC(C)C[C@H](CN)CC(=O)O,Potency,[7],inactive
C[C@](O)(CS(=O)(=O)c1ccc(F)cc1)C(=O)Nc1ccc(C#N)c(C(F)(F)F)c1,Potency,[7],inactive
same,Potency,[8],inactive
same,Potency,[9],16.1 µM (active)
O=c1[nH]oc2c1CCNC2,Potency,[7],inactive
same,Potency,[8],inactive
same,outcome,[10],inactive
same,Potency,[9],inactive
CN1CCC(O)(c2ccc(F)cc2)C(C(=O)c2ccc(F)cc2)C1 (stereo not drawn),Potency,[7],14.1 µM (active)
same,Potency,[8],inactive
same,Potency,[9],inactive
NC(=O)c1cc([N+](=O)[O-])cc([N+](=O)[O-])c1,Potency,[7],inactive
same,Potency,[8],inactive
same,outcome,[10],inactive
CC(C)c1c(CN(C)C(C)Cc2ccccc2)n(C)n(-c2ccccc2)c1=O (stereo not drawn),Potency,[7],inactive
Cc1nnc2n1-c1ccc(Cl)cc1C(c1ccccc1)=NC2,Potency,[7],inactive
same,Potency,[8],inactive
same,outcome,[10],inactive
same,Potency,[9],inactive
